Measured values: PubChem BioAssay (Tox21)
Inconclusive results are not listed. Entries that show only a call come without a potency. Calls of active or inactive are those of the source. Unless noted, the call rests on the fitted dose curve; in most records, active means well fitted curve in the direction sought with a large enough effect in the repeat runs; inconclusive means weak or mixed curves; inactive means no such curve, though single readings can be large; an effect the other way counts as inactive or inconclusive.

Key:
[1] = qHTS assay to test for compound auto fluorescence at 535 nm (green) in HEK293 cells (AID 720680)
[2] = qHTS assay to test for compound auto fluorescence at 460 nm (blue) in HEK293 cell free culture (AID 720681)
Outline: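 Blue fluorescence (Ex 405/Em 460 nm, triamterene-equivalent) was read immediately after pin transfer of compound or DMSO into medium (DMEM, 10% FBS) without cells.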

[3] = qHTS assay to test for compound auto fluorescence at 535 nm (green) in HEK293 cell free culture (AID 720682)
Outline: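 Green-channel intensity (Ex/Em 485/535 nm) was recorded from compound-treated wells containing only DMEM with 10% FBS. Fluorescein provided the equivalency standard.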

[4] = qHTS assay to test for compound auto fluorescence at 590 nm (red) in HEK293 cell free culture (AID 720683)
Outline: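 Red-channel autofluorescence of compounds in culture medium (DMEM, 10% FBS), no cells, measured at 540/590 nm. Rose Bengal sodium is the reference fluorophore for equivalence.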

[5] = qHTS assay to test for compound auto fluorescence at 590 nm (red) in HepG2 cell free culture (AID 720684)
Outline: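 Plate contents were MEM with 10% FBS plus test compound or DMSO, no cells. Fluorescence was recorded with 540 nm excitation and 590 nm emission.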

[6] = qHTS assay to test for compound auto fluorescence at 460 nm (blue) in HepG2 cell free culture (AID 720685)
Outline: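 Compound (23 nL) or DMSO pinned into cell-free MEM with 10% FBS; blue fluorescence read at 405/460 nm excitation/emission, expressed as auto-fluorescence equivalency to triamterene.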

[7] = qHTS assay to test for compound auto fluorescence at 535 nm (green) in HepG2 cell free culture (AID 720686)
[8] = qHTS assay to test for compound auto fluorescence at 460 nm (blue) in HepG2 cells (AID 720687)
Outline: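 Blue-channel autofluorescence (Ex/Em 405/460 nm, triamterene-equivalent) was measured after 1 hr compound exposure at 37 C, 5% CO2. Cells were HepG2, plated overnight at 37 C in MEM plus 10% FBS.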

[9] = molecular target: Glucocorticoid receptor (Homo sapiens) (UniProt P04150); test: qHTS assay to identify small molecule agonists of the glucocorticoid receptor (GR) signaling pathway (AID 720691; active means well fitted activation curve with a large enough effect in the signal ratio in the repeat runs, not every such curve was filed as active; the % refers to the signal ratio)
Glucocorticoid receptor (Homo sapiens), sequence (P04150 whole entry, looked up): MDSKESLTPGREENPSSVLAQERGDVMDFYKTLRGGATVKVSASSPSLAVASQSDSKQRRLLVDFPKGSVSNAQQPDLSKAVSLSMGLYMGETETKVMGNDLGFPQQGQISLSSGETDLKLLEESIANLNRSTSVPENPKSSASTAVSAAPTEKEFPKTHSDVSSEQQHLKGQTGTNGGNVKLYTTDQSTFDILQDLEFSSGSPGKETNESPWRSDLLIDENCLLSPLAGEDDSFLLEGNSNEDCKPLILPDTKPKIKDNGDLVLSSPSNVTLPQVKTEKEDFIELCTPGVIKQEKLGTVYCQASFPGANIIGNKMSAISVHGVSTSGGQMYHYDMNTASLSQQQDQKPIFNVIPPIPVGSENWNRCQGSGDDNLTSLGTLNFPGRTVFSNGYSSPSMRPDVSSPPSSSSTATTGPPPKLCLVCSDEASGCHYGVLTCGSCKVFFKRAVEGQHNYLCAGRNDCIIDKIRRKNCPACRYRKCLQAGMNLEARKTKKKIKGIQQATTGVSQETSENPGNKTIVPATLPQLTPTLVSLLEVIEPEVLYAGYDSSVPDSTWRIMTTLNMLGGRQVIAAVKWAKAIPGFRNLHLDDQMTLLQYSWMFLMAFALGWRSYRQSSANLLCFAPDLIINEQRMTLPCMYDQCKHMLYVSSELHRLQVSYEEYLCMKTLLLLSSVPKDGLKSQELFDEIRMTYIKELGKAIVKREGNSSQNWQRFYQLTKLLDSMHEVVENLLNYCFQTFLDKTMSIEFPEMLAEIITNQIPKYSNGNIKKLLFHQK
Outline: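 GR-bla HeLa cells carrying a GRE-driven beta-lactamase reporter, exposed to compounds for 18 h at 37 C. Reporter activation read as fluorescence after 2 h with LiveBLAzer B/G FRET substrate at room temperature.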

[10] = molecular target: Glucocorticoid receptor (Homo sapiens) (UniProt P04150); test: qHTS assay to identify small molecule antagonists of the glucocorticoid receptor (GR) signaling pathway (AID 720692; active means well fitted inhibition curve with a large enough effect in the signal ratio in the repeat runs, not every such curve was filed as active; the % refers to the signal ratio; further: potency means the concentration at half of the fitted maximal effect)
Outline: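 GR-bla HeLa cells carrying a GRE-driven beta-lactamase reporter received compound after 4 h plating, then dexamethasone (5 nM final). After 18 h at 37C, the FRET substrate was loaded for 2 h at room temperature and fluorescence read.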

[11] = qHTS assay to identify small molecule antagonists of the glucocorticoid receptor (GR) signaling pathway - cell viability counter screen (AID 720693); further: nearly all actives have a fitted effect of over 55% in size
[12] = qHTS assay for identifying genotoxic compounds that show differential cytotoxicity against isogenic chicken DT40 cell lines with known DNA damage response pathways - wild type cell line (AID 743012); further: nearly all actives have a fitted effect of over 60% in size; further: potency means the concentration at half of the fitted maximal effect
Outline: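 Wild-type DT40 cells (300/well) exposed to compounds for 40 hours at 37 C/5% CO2. Viability read by CellTiter-Glo luminescence after 30 min at room temperature.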

[13] = qHTS assay for identifying genotoxic compounds that show differential cytotoxicity against isogenic chicken DT40 cell lines with known DNA damage response pathways - Rev3 mutant cell line (AID 743014); further: nearly all actives have a fitted effect of over 55% in size; further: potency means the concentration at half of the fitted maximal effect
[14] = qHTS assay to identify small molecule antagonists of the androgen receptor (AR) signaling pathway - cell viability counter screen (AID 743033; further: nearly all actives have a fitted effect of over 45% in size; further: potency means the concentration at half of the fitted maximal effect)
[15] = qHTS assay to identify small molecule antagonists of the androgen receptor (AR) signaling pathway using the MDA cell line - cell viability counter screen (AID 743041; further: nearly all actives have a fitted effect of over 45% in size; further: potency means the concentration at half of the fitted maximal effect)
Outline: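 R1881-driven MDA-kb2 AR-luc cells, 3,000/well, were dosed with library compounds for 16 h; cell health came from CellTiter-Fluor fluorescence in the reporter wells.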

[16] = qHTS assay to identify small molecule antagonists of the thyroid receptor (TR) signaling pathway - cell viability counter screen (AID 743064); further: nearly all actives have a fitted effect of over 50% in size; further: potency means the concentration at half of the fitted maximal effect
Outline: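 In rat pituitary GH3.TRE-Luc reporter cells co-exposed to compound and 1 nM T3 for 23.5 h, cytotoxicity was assessed with CellTiter-Fluor in the same wells, read by fluorescence.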

[17] = qHTS assay for identifying genotoxic compounds that show differential cytotoxicity against isogenic chicken DT40 cell lines with known DNA damage response pathways - Rad54/Ku70 mutant cell line (AID 743015); further: nearly all actives have a fitted effect of over 60% in size; further: potency means the concentration at half of the fitted maximal effect
[18] = molecular target: Androgen receptor (Homo sapiens) (UniProt P10275); test: qHTS assay to identify small molecule antagonists of the androgen receptor (AR) signaling pathway (AID 743035; active means well fitted inhibition curve with a large enough effect in the signal ratio in the repeat runs, not every such curve was filed as active; the % refers to the signal ratio)
Androgen receptor (Homo sapiens), sequence (P10275 whole entry, looked up): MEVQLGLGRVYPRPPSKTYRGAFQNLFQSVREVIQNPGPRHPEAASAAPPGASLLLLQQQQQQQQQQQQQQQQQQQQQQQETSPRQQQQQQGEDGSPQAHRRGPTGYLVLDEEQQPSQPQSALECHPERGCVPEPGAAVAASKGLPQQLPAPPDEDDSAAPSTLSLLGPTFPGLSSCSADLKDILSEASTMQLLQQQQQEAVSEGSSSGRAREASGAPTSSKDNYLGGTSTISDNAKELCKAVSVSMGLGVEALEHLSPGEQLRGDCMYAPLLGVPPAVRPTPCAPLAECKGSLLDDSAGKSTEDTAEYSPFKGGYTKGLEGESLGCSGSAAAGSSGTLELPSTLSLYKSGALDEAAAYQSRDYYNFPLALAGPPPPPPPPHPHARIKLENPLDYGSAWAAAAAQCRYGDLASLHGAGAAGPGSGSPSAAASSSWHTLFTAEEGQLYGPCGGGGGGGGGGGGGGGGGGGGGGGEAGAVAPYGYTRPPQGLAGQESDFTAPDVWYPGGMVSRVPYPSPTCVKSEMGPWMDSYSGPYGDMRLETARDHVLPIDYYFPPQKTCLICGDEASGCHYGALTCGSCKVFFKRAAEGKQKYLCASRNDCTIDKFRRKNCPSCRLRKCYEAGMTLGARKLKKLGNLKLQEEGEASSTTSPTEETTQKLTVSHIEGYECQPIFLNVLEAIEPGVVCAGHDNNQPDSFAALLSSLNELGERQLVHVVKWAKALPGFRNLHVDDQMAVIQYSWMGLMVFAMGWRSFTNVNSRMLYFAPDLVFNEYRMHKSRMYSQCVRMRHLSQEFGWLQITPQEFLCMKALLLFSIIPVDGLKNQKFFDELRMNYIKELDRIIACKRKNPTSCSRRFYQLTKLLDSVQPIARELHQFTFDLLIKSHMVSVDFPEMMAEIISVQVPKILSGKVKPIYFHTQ
Outline: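 HEK293 cells stably carrying UAS-beta-lactamase reporter, 2,000/well, given compounds plus R1881 agonist and incubated 16 h at 37C. LiveBLAzer B/G FRET substrate then added for 2 h at room temperature before fluorescence reading.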

[19] = molecular target: Androgen receptor (Homo sapiens) (UniProt P10275); test: qHTS assay to identify small molecule agonists of the androgen receptor (AR) signaling pathway using the MDA cell line (AID 743040; further: nearly all actives have a fitted effect of over 20% in size)
Outline: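 After a 5 h incubation at 37C and 0% CO2, MDA-kb2 reporter cells were dosed with compounds in DMSO and kept 16 h under the same conditions. Luciferase activity was then read as luminescence with ONE-Glo.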

[20] = molecular target: Androgen receptor (Homo sapiens) (UniProt P10275); test: qHTS assay to identify small molecule antagonists of the androgen receptor (AR) signaling pathway using the MDA cell line (AID 743042; further: nearly all actives have a fitted effect of over 55% in size)
Outline: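 Antagonist mode: compounds plus R1881 agonist added to MDA-kb2 AR-luc cells, incubated 16 h at 37C. Luciferase reporter luminescence quantified, with multiplexed CellTiter-Fluor readout for cell viability.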

Row | Structure (SMILES) | outcome [1] | Potency [2] | outcome [3] | outcome [4] | outcome [5] | Potency [6] | outcome [7] | Potency [8] | Potency [9] | Potency [10] | Potency [11] | Potency [12] | Potency [13] | Potency [14] | Potency [15] | Potency [16] | Potency [17] | Potency [18] | Potency [19] | Potency [20]
1 | CCOc1cc(N)c(Cl)cc1C(=O)NCC1CN(Cc2ccc(F)cc2)CCO1 (stereo unspecified) | inactive | inactive | inactive | inactive | inactive | inactive | inactive | inactive | inactive | inactive | inactive | 18.8 µM (active) | 11.9 µM (active) | inactive | inactive | inactive |  |  |  | 
2 | COCCOC(=O)C1=C(C)NC(C)=C(C(=O)OC/C=C/c2ccccc2)C1c1cccc([N+](=O)[O-])c1 (stereo unspecified) | inactive | inactive | inactive | inactive | inactive | inactive | inactive | inactive | inactive | 10.7 µM (active) | inactive | 13.3 µM (active) | 11.9 µM (active) |  |  | 13.3 µM (active) | 11.9 µM (active) |  |  | 
3 | O=[N+]([O-])c1cccc(S(=O)(=O)NCCNS(=O)(=O)c2cccc([N+](=O)[O-])c2)c1 | inactive | inactive | inactive | inactive | inactive | inactive | inactive | inactive | inactive | inactive | inactive | inactive |  | inactive | inactive | inactive | inactive |  |  | 
4 | NCC1CCCC(CN)C1 (stereo unspecified) | inactive | inactive | inactive | inactive | inactive | inactive | inactive | inactive | inactive | inactive | inactive |  | inactive | inactive | inactive | inactive | inactive | inactive |  | 
5 | O=C(O)C(Cc1cc(I)c(O)c(I)c1)c1ccccc1 (stereo unspecified) | inactive | inactive | inactive | inactive | inactive | inactive | inactive | inactive | inactive | inactive |  | inactive | inactive | inactive | inactive | inactive | inactive |  |  | 
6 | C=CC(C)(C)CC(=O)OC | inactive | inactive | inactive | inactive | inactive | inactive | inactive | inactive | inactive | inactive | inactive | inactive | inactive | inactive | inactive | inactive |  |  |  | 
7 | CCC(C(=O)OCCOCCN(CC)CC)c1ccccc1 (stereo unspecified) | inactive | inactive | inactive | inactive | inactive | inactive | inactive | inactive | inactive | inactive | inactive |  | 10.6 µM (active) | inactive | inactive | inactive | 21.1 µM (active) |  |  | 
8 | CCCCCCCCSCCO | inactive | inactive | inactive | inactive | inactive | inactive | inactive | inactive | inactive | inactive | inactive | inactive |  | inactive | inactive | inactive |  |  | inactive | inactive
9 | COc1cc2c(N3CCN(C(=O)Nc4ccc(OC(C)C)cc4)CC3)ncnc2cc1OCCCN1CCCCC1 | inactive | inactive | inactive | inactive | inactive | inactive | inactive | inactive | inactive |  | inactive | 6.68 µM (active) | 7.5 µM (active) | 6.01 µM (active) | 33.5 µM (active) | 11.9 µM (active) | 5.96 µM (active) | inactive |  | 
10 | CN(C(=O)C(Cl)Cl)c1ccc(OC(=O)c2ccco2)cc1 | inactive | inactive | inactive | inactive | inactive | inactive | inactive | inactive | inactive | inactive | inactive | 26.6 µM (active) |  | inactive | inactive |  |  | inactive |  | 
11 | CCCCCCCCCCCCCCC[C@H](O)[C@@H](N)CO | inactive | inactive | inactive | inactive | inactive | inactive | inactive | inactive | inactive |  | inactive | inactive | inactive | inactive | inactive |  | inactive | inactive | inactive | 
12 | CCCCCCOC(=O)CCCCCCCC(=O)OCCCCCC | inactive | inactive | inactive | inactive | inactive | inactive | inactive | inactive | inactive | inactive | inactive | inactive | inactive | inactive | inactive | inactive |  |  |  | 
13 | c1cc[c]([Bi]([c]2ccccc2)[c]2ccccc2)cc1 | inactive | inactive | inactive | inactive | inactive | inactive | inactive | inactive | inactive | 19.5 µM (active) | inactive | 61.1 µM (active) |  | inactive |  |  |  |  |  | 
14 | C[Si](NC1CCCCC1)(NC1CCCCC1)NC1CCCCC1 | inactive | inactive | inactive | inactive | inactive | inactive | inactive | inactive | inactive | inactive | inactive |  | 61.1 µM (active) |  | inactive | inactive |  |  |  | 
